Bioassay records as filed in PubChem.
SNCA expr inhib – inhibitors of alpha-synuclein (SNCA) gene expression; Potency, µM (highest dose often 57.2 µM), for the others: at the top dose activity change, negative = inhibition, most hits filed as inhibitors; HEK-293 SNCA-luciferase knock-in, luminescence, 24 h; actives 0.17% (n = 140,000);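 note: potency is the fitted concentration of half-maximal effect; plate controls were DMSO cells for no effect and cell-free wells for full effect; nearly all actives have a fitted effect of over 45% in size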
KDM5B inhibitor – inhibitors of human KDM5B histone demethylase | Q9UGL1 | KDM5B demethylase, FDH-coupled NADH fluorescence (FDH is formaldehyde dehydrogenase) | Potency, µM (top dose mostly 57.7 µM), actives largely listed as inhibitors | actives 2.6% (n = 220,000) | AID 1347165; note: potency is the fitted concentration of half-maximal effect; 0% is about no effect; nearly all actives have a fitted effect of over 70% in size
Target sequence (Q9UGL1 whole entry, looked up): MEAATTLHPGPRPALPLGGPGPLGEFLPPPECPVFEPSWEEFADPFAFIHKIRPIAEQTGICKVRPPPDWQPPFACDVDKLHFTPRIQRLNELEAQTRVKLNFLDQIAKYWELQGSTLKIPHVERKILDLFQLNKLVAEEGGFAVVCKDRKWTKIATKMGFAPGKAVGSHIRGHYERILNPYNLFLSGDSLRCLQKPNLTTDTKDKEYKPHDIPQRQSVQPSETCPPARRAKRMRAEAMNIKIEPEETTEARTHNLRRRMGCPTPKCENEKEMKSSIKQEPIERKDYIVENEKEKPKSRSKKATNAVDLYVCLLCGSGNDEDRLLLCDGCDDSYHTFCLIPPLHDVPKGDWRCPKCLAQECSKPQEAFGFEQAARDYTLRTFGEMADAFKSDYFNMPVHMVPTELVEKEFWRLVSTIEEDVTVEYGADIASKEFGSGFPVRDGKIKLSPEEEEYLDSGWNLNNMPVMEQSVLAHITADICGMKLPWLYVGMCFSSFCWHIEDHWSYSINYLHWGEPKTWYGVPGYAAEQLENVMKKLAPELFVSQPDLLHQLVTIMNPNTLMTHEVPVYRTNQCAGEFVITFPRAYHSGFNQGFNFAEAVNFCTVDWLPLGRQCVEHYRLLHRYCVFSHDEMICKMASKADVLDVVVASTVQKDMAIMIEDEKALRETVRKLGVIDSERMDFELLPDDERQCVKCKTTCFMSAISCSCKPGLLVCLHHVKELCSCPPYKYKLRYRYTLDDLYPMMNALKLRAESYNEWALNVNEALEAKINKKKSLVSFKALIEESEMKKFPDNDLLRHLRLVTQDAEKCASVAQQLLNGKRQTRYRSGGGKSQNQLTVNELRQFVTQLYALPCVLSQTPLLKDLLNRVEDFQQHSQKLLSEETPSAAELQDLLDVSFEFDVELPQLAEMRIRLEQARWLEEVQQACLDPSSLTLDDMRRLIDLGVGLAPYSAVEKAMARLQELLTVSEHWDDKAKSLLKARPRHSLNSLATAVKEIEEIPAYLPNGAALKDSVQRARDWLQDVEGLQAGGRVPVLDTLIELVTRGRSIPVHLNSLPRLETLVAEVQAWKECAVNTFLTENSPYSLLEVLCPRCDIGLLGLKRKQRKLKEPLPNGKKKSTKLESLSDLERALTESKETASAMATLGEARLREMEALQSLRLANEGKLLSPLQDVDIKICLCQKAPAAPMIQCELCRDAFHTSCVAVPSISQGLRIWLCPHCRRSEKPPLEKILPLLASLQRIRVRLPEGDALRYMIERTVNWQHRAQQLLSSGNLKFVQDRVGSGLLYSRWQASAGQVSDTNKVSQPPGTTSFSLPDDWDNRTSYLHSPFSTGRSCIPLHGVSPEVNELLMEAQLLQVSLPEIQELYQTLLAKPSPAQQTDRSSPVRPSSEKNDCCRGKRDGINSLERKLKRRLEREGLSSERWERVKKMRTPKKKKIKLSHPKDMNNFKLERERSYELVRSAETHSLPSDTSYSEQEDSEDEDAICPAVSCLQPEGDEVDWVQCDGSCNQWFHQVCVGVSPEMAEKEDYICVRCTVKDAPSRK
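Here, H3K4me3 peptide (12.5 µM in substrate mix) is demethylated by KDM5BΔAP, 200 nM final, after 10 min compound exposure. Formaldehyde product is coupled through FDH (0.25 U/mL in mix) to NADH fluorescence; 30-min ΔRFU feeds dose-response curves.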
HEK293 viab – reduces viability of HEK-293 SNCA reporter cells | HEK-293-SNCA-luc viability, GF-AFC fluorescence, 24 h | Potency, µM (series often up to 57.1 µM), for inactives: at the highest dose activity change, negative = cytotoxicity, usual class: cytotoxic | actives 0.12% (n = 150,000);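 note: potency is the fitted concentration of half-maximal effect; 0% = DMSO-treated cells and -100% = medium-only wells without cells; nearly all actives have a fitted effect of over 30% in size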
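HEK-293-SNCA-luc cells (1500/well) plated 24 h, then exposed 24 h to a dilution series; GF-AFC added 30 min at 37C, fluorescence 405/540 nm; normalised to medium-only and DMSO wells, Hill fit.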
IP6K1 inh – blocks human inositol hexakisphosphate kinase 1. Q92551. IP6K1 kinase, ADP-Glo luminescence, 2 h; active compounds read low. activity change, % (series mostly up to about 58 µM). actives 0.81% (n = 140,000); in the data active = activity change below about -25%; note: % is set by controls: 0 for no effect and ±100 for the full control effect
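ADP-Glo luminescence measures ADP made by human IP6K1 during a 2 h RT reaction with ATP/IP6 (mix at 1.3 mM/130 uM); top library doses 57.5 and 19.1 uM final.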
Active calls of the source: *; i = inactive; u = inconclusive; x = not tested or not shown; [ ] = dose if it differs, or a comment. Sampled rows, rich in hits. Any-hit rate of the full collection: about 2.8%. Unless noted, calls come from the whole dose curve; as a rule, active = well fitted curve in the direction sought with a large enough effect; inconclusive = small, poorly fitted or top-dose-only effect, or another doubt; inactive = no such curve, though single readings can be large; an effect the other way counts as inactive or inconclusive.

SMILES | SNCA expr inhib | KDM5B inhibitor | HEK293 viab | IP6K1 inh
CN(C)C[C@@H]1CN(c2ncccn2)C[C@H]1NC(=O)c1ccccc1C(F)(F)F | -11% | 22µM* | 2% | 21
O=C(c1ccoc1)N1CCN(c2nnc3ccccn23)CC1 | -1% | 32µM* | 7% | 17
CN(C)C[C@@H]1CN(c2ncccn2)C[C@H]1NC(=O)c1cccc(Cl)c1 | 0% | 28µM* | -1% | 3
Cc1nc2ncccn2c1C(=O)N1CCNCC(C(=O)O)C1 (configuration not stated) | -3% | 22µM* | -5% | -6
CC1(C)CC2C(C1)C(C)(O)C13CC1(COC3=O)C2O (configuration not stated) | x | x | -1% | -11
FC(F)(F)c1cc(Nc2cnc3ccc(N4CCOCC4)nn23)ccc1Cl | -8%[87.6 µM] | 32µM* | 15%[87.6 µM] | -17
COc1ncc(-c2cc(C(=O)NCc3cccnc3)c3c(c2)N(C)CCO3)cn1 | 16%[87.6 µM] | i | 5%[87.6 µM] | -14
Cc1ccc(-c2cc3c(ccn3Cc3cccnc3)c(C3=CCOCC3)n2)cn1 | -8%[87.6 µM] | 35µM* | -2%[87.6 µM] | -9
Cc1cccc(OCC2(CNC(=O)c3cc(C)on3)C[C@@H](O)[C@@H](O)C2)n1 (some centres not stated) | 30%[87.6 µM] | u | 0%[87.6 µM] | -3
O=C(Nc1ccc2ncnc(N3CCCCC3)c2c1)c1ccsc1 | -16% | i | u | 4
O=C(NCc1ccccc1)C1(CCO)CCN(c2ncccn2)C1 (configuration not stated) | 13% | 28µM* | 0% | 3
O=C(Cc1cccc(Cl)c1)N1CCNc2cnc(Nc3cccc(C(F)(F)F)c3)nc2C1 | u | u | -20% | -14
CN(C)c1ccc(-c2noc([C@@H]3CCCN3CC3CCCCC3)n2)cn1 | 40%[87.6 µM] | 40µM* | 12%[87.6 µM] | 19
O=C(NCc1cccnc1)c1nc(-c2cccc(F)c2)c2cnccn12 | 1% | 22µM* | 6% | 4
Cn1nnnc1C1CCCN(C(=O)c2ccc3cc[nH]c3c2)C1 (configuration not stated) | -1% | 20µM* | 0% | -6
Cc1ccc(C2Cn3nnc(-c4noc(-c5cccc(N(C)C)c5)n4)c3CO2)cc1 (configuration not stated) | 6% | 22µM* | -1% | -11
COc1ccccc1CNC(=O)c1cc2c(N(C)Cc3ccccc3)nc(C)cn2n1 | 0% | 14µM* | -2% | 14
Cc1cc(-c2cc3c(cn2)CN(CC2CCOCC2)CCN3)ccn1 | 56%[87.6 µM] | 35µM* | 5%[87.6 µM] | -1
COc1ccc(-c2cc3nc4c(c(=O)n3[nH]2)CN(C(=O)c2sccc2C)CC4)cc1 | -22% | u | 5% | 3
COc1ccc(-c2nc(N3CCOCC3)cc3c2CN(Cc2cnn(C)c2)C3=O)cn1 | 11%[87.6 µM] | 40µM* | 3%[87.6 µM] | 12
CCNc1ncc(C(=O)N2CCCC(Nc3ccc(OC)cc3)C2)cn1 (configuration not stated) | 5% | i | 11% | 6
CNC(=O)c1ccc2c(c1)NC(C)(CCCCc1ccccc1)CO2 (configuration not stated) | -17%[87.6 µM] | 32µM* | -19%[87.6 µM] | -10
CC(C)NC(=O)N[C@H]1C[C@H]2C(=O)NC[C@@H](CCC(=O)N3CCc4ccccc43)N2C1 | 53%[87.6 µM] | u | 6%[87.6 µM] | -3
c1ccc(CN2CCNc3cc(-c4ccncc4)ncc3C2)cc1 | -15%[87.6 µM] | i | -10%[87.6 µM] | -15
OC[C@@H]1O[C@H](CNCc2cccc(Cl)c2)[C@H](N2CCN(c3ccc(F)cc3)CC2)[C@@H]1O | -18% | u | -10% | 5
SMILES | SNCA expr inhib | KDM5B inhibitor | HEK293 viab | IP6K1 inh
COc1ccc(C(=O)Nc2ccc(-c3noc([C@@H]4CCCN4Cc4ccc(C(F)(F)F)cc4)n3)cn2)cc1 | -24% | 28µM* | -8% | -3
COc1ccc(OC)c([S+](=O)([O-])c2nnn3c2nc(NCc2ccc(F)cc2)c2ccccc23)c1 | -29% | i | -3% | 11
CN1[C@@H](CCC(=O)NCc2ccccc2)CNC(=O)[C@@H]2[C@H]1CCN2Cc1ccc(C(F)(F)F)cc1 | -12% | i | -9% | 3
COc1cc(C#N)ccc1OCC(=O)c1ccc2ccccc2c1 | x | i | x | x
CCOC(=O)C1(Cc2ccc(Cl)cc2)CCN(C(=O)c2cc(C)oc2C)CC1 | -29% | 32µM* | u | 2
O=c1cc(-c2cccnc2)oc2c(NCCc3ccccn3)nccc12 | 17%[87.6 µM] | i | -3%[87.6 µM] | -9
N#CC1CCN(C(=O)c2ccc3nnc(C4CCOCC4)n3c2)CC1 | x | x | x | 2
CN(c1cc(=O)c2ccnc(-c3ccc(O)c(F)c3)c2o1)C1CCOCC1 | 58%[87.6 µM] | 32µM* | -9%[87.6 µM] | 24
O=C(Cc1ccccc1)Nc1sc2c(c1C(=O)Nc1ccccc1Cl)CCC2 | -8% | i | 7% | -10
CN(C)c1ccc(-c2nnnn2[C@H]2CO[C@H]3[C@@H]2OC[C@H]3OC(=O)Nc2ccc(Oc3ccccc3)cc2)cc1 | -18% | 13µM* | -6% | 10
CC=CC(=O)N(CC)c1ccccc1C | -7% | x | 4% | x
